According to PubChem BioAssay (EPA / NIEHS):
Inconclusive results are not listed. Some structures have more than one record in an assay (separate samples or runs), and their calls can disagree. Activity calls are given as the source filed them. The calls were made as follows, unless noted: active = hit-call score of the fitted dose curve at least 0.9, where 1 is the maximum; inconclusive = response in the unintended direction; inactive = score below 0.9.

What was measured:
[1] = target: Nuclear receptor subfamily 1 group I member 3 (Homo sapiens) (UniProt Q14994); assay: ATG_CAR_TRANS: Attagene TRANS-FACTORIAL HepG2 Assay for human Constitutive Androstane Receptor (CAR) (AID 2282969); conditions: HepG2 Attagene TRANS-FACTORIAL CAR reporter;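 also: activators raise reporter mRNA above DMSO so AC50 marks induction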
In short: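 HepG2 cells transiently transfected with multiplexed GAL4-UAS reporter units expressing chimeric NR-Gal4 proteins; compound exposure 24 h. Reporter mRNA measured by RT-PCR, 6-FAM labelling, HpaI digestion and capillary electrophoresis; gain-of-signal fitted against DMSO baseline.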

[2] = ATG_M_19_TRANS: Attagene TRANS-FACTORIAL HepG2 Assay for M19 Transcription Factor (Internal Marker) (AID 2282974); conditions: HepG2 Attagene TRANS-FACTORIAL M19 internal marker reporter
In short: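 HepG2 transiently transfected with GAL4-UAS multiplex reporter constructs, exposed 24 h; reporter RNA quantified by RT-PCR, 6-FAM labeling, HpaI digestion and capillary electrophoresis; internal background marker fitted upward versus DMSO.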

[3] = ATG_GAL4_TRANS: Attagene TRANS-FACTORIAL HepG2 Assay for GAL4 (Internal Marker) (AID 2282976); conditions: HepG2 Attagene TRANS GAL4 internal marker reporter
In short: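 Background-control readout: GAL4-UAS reporter transcript in transiently transfected HepG2 cells after 24 h compound exposure. Measured by RT-PCR, 6-FAM primer extension, HpaI digest and capillary electrophoresis; gain-of-signal fit versus DMSO.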

[4] = target: Estrogen-related receptor gamma (Homo sapiens) (UniProt P62508); assay: ATG_ERRg_TRANS: Attagene TRANS-FACTORIAL HepG2 Assay for human Estrogen-Related Receptor gamma (ERRg) (AID 2282977); conditions: HepG2 Attagene TRANS reporter, ERRg transactivation;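 also: hits increase reporter signal over DMSO so potencies reflect activators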
In short: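 HepG2 cells transiently transfected with multiplexed GAL4-UAS reporter units and chimeric NR-Gal4 constructs were exposed to test chemicals for 24 h. Reporter mRNA was measured by RT-PCR, 6-FAM primer extension, HpaI digestion and capillary electrophoresis; gain-of-signal versus DMSO.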

[5] = target: Oxysterols receptor LXR-alpha (Homo sapiens) (UniProt Q13133); assay: ATG_LXRa_TRANS: Attagene TRANS-FACTORIAL HepG2 Assay for human Liver X Receptor alpha (LXRa) (AID 2282980); conditions: HepG2 Attagene TRANS reporter, LXRa transactivation
In short: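 HepG2 cells transiently transfected with GAL4-UAS reporter units for chimeric NR-Gal4 proteins, exposed to chemicals for 24 h. Reporter mRNA quantified by RT-PCR and capillary electrophoresis; gain of signal fitted relative to DMSO.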

[6] = target: Oxysterols receptor LXR-beta (Homo sapiens) (UniProt P55055); assay: ATG_LXRb_TRANS: Attagene TRANS-FACTORIAL HepG2 Assay for human Liver X Receptor beta (LXRb) (AID 2282981); conditions: HepG2 Attagene TRANS GAL4-LXRb reporter, mRNA
In short: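 HepG2 cells transiently transfected with multiple reporter transcription units carrying chimeric NR-Gal4 proteins acting on GAL4-UAS reporters; compound exposure 24 h. Reporter mRNA quantified by RT-PCR, 6-FAM labelling, HpaI digestion and capillary electrophoresis; gain of signal versus DMSO.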

[7] = target: Hepatocyte nuclear factor 4-alpha (Homo sapiens) (UniProt P41235); assay: ATG_HNF4a_TRANS: Attagene TRANS-FACTORIAL HepG2 Assay for human Hepatocyte Nuclear Factor 4 alpha (HNF4a) (AID 2282982); conditions: HepG2 HNF4a transactivation reporter, mRNA readout
In short: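 HepG2 cells transiently transfected with multiplexed GAL4-UAS reporter units responsive to chimeric NR-GAL4 proteins; compound exposure 24 h. Reporter mRNA quantified by RT-PCR, 6-FAM labelling, HpaI digestion and capillary electrophoresis; gain of signal versus DMSO baseline.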

[8] = ATG_M_32_TRANS: Attagene TRANS-FACTORIAL HepG2 Assay for M32 Transcription Factor (Internal Marker) (AID 2282984); conditions: HepG2 Attagene TRANS M32 internal marker reporter
In short: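 HepG2 cells transiently transfected with multiple GAL4-UAS reporter transcription units, dosed for 24 hours; reporter mRNA quantified by RT-PCR, 6-FAM primer extension, HpaI digestion and capillary electrophoresis. Gain-of-signal fitted versus DMSO baseline; internal background-control marker.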

[9] = target: Nuclear receptor subfamily 4 group A member 2 (Homo sapiens) (UniProt P43354); assay: ATG_NURR1_TRANS: Attagene TRANS-FACTORIAL HepG2 Assay for human Nuclear Receptor Related Protein 1 (NURR1) (AID 2282985); conditions: HepG2 Attagene TRANS reporter, mRNA readout
In short: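 HepG2 cells transiently transfected with GAL4-UAS reporter units and chimeric NR-Gal4 constructs; chemical exposure 24 h. Reporter mRNA quantified by RT-PCR, fluorescent labelling and capillary electrophoresis; gain of signal fitted relative to DMSO baseline.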

[10] = target: Transcriptional activator Myb (Homo sapiens) (UniProt P10242); assay: ATG_Myb_CIS: Attagene CIS-FACTORIAL HepG2 Assay for human Myeloblastosis (Myb) Proto-Oncogene Transcription Factor (AID 2282986; active = hit-call score of the fitted dose curve at least 0.9, where 1 is the maximum; inactive = score below 0.9); conditions: HepG2 Attagene CIS-FACTORIAL Myb reporter transcription; actives raise or lower the signal
In short: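 Transiently transfected HepG2 cells carrying a multiplexed cis-promoter reporter set report endogenous Myb activity after 24 h compound exposure. Reporter mRNA is read by RT-PCR with capillary electrophoresis of fluorescent products, fitted bidirectionally against DMSO.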

[11] = target: Nuclear respiratory factor 1 (Homo sapiens) (UniProt Q16656); assay: ATG_NRF1_CIS: Attagene CIS-FACTORIAL HepG2 Assay for human Nuclear Respiratory Factor 1 (NRF1) Orphan Gene (AID 2282987; active = hit-call score of the fitted dose curve at least 0.9, where 1 is the maximum; inactive = score below 0.9); conditions: HepG2 NRF1 cis-element reporter, Attagene multiplex; actives raise or lower the signal
In short: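 HepG2 cells transiently transfected with multiple cis-regulated reporter units, exposed 24 h. Reporter mRNAs measured by RT-PCR, fluorescent labelling, HpaI digestion and capillary electrophoresis; bidirectional fitting against DMSO.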

[12] = ATG_NFI_CIS: Attagene CIS-FACTORIAL HepG2 Assay for human Nuclear Factor I (NFI) (AID 2282989; active = hit-call score of the fitted dose curve at least 0.9, where 1 is the maximum; inactive = score below 0.9); conditions: HepG2 cis-regulatory reporter, NFI response element transcription; actives raise or lower the signal
In short: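 Read-out: reporter mRNA via RT-PCR plus capillary electrophoresis with fluorescence detection. Transiently transfected HepG2 (endogenous TF activity on cis promoters), 24 h compound exposure; gain or loss of signal fitted against DMSO.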

[13] = target: Myc proto-oncogene protein (Homo sapiens) (UniProt P01106); assay: ATG_Myc_CIS: Attagene CIS-FACTORIAL HepG2 Assay for human Myelocytomatosis (Myc) Proto-Oncogene Transcription Factor (AID 2282990; active = hit-call score of the fitted dose curve at least 0.9, where 1 is the maximum; inactive = score below 0.9); conditions: HepG2, Attagene cis-reporter transcription factor activity; actives raise or lower the signal
In short: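 HepG2 cells transiently transfected with multiple cis-promoter-driven reporter transcription units, so endogenous TF activity is read. After 24 h compound exposure, reporter mRNA was quantified by RT-PCR, 6-FAM labelling, HpaI digestion and capillary electrophoresis; bidirectional fit versus DMSO.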

[14] = target: X-box-binding protein 1 (Homo sapiens) (UniProt P17861); assay: ATG_Xbp1_CIS: Attagene CIS-FACTORIAL HepG2 Assay for human X-box Binding Protein 1 (XBP1) (AID 2282972; active = hit-call score of the fitted dose curve at least 0.9, where 1 is the maximum; inactive = score below 0.9); conditions: HepG2 XBP1 cis-element reporter, Attagene multiplex; actives raise or lower the signal
In short: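 Fluorescence-labelled cDNA fragments from reporter transcripts, separated by capillary electrophoresis, give the signal. Source: HepG2 cells transfected with promoter-driven reporter units, harvested 24 h post-dose. DMSO served as reference for bidirectional curve fitting.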

[15] = target: Glucocorticoid receptor (Homo sapiens) (UniProt P04150); assay: ATG_GR_TRANS: Attagene TRANS-FACTORIAL HepG2 Assay for human Glucocorticoid Receptor (GR) (AID 2282978); conditions: HepG2 Attagene TRANS GR reporter, mRNA transcription;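 also: activators score as hits since higher reporter transcript over DMSO is fitted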
In short: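 HepG2 cells transiently transfected with GAL4-UAS reporter units and exogenous GR-Gal4 chimera, dosed 24 h. Reporter mRNA by RT-PCR, FAM labeling, HpaI digest and capillary electrophoresis; gain-of-signal fit versus DMSO.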

[16] = ATG_M_06_TRANS: Attagene TRANS-FACTORIAL HepG2 Assay for M06 Transcription Factor (Internal Marker) (AID 2282983); conditions: HepG2 Attagene TRANS M06 internal marker reporter;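 also: reporter transcript level by RT-PCR then capillary electrophoresis fluorescence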
In short: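 HepG2 cells transiently transfected with GAL4-UAS multiple reporter units, dosed 24 h. Reporter RNA reverse-transcribed, PCR-amplified, 6-FAM-labeled, HpaI-digested and quantified by capillary electrophoresis; this internal-marker signal fitted upward relative to DMSO.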

[17] = target: Estrogen receptor (Homo sapiens) (UniProt P03372); assay: ATG_ERa_TRANS: Attagene TRANS-FACTORIAL HepG2 Assay for human Estrogen Receptor alpha (ERa) (AID 2282970); conditions: HepG2 Attagene TRANS ERa GAL4 reporter, mRNA
In short: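 HepG2 cells transiently transfected with multiplexed GAL4-UAS reporter units read out chimeric NR-Gal4 activity. After 24 h compound exposure, reporter mRNA was quantified by RT-PCR, 6-FAM labeling, HpaI digestion and capillary electrophoresis, relative to DMSO.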

[18] = target: Steroid hormone receptor ERR1 (Homo sapiens) (UniProt P11474); assay: ATG_ERRa_TRANS: Attagene TRANS-FACTORIAL HepG2 Assay for human Estrogen-Related Receptor alpha (ERRa) (AID 2282971); conditions: HepG2 Attagene TRANS reporter, ERRa transactivation
In short: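 HepG2 cells transiently transfected with GAL4-UAS reporter units and chimeric NR-Gal4 constructs; after 24 hour compound incubation, reporter mRNA quantified by RT-PCR, fluorescent labelling and capillary electrophoresis, gain of signal versus DMSO.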

[19] = target: Bile acid receptor (Homo sapiens) (UniProt Q96RI1); assay: ATG_FXR_TRANS: Attagene TRANS-FACTORIAL HepG2 Assay for Farnesoid X Receptor (FXR) (AID 2282979); conditions: HepG2 Attagene TRANS FXR-GAL4 reporter transcription;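 also: hits raise reporter mRNA above DMSO so AC50 marks FXR activation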
In short: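 HepG2 cells were transiently transfected with GAL4-UAS reporters driven by chimeric NR-Gal4 proteins and dosed for 24 h. Reporter mRNA was quantified by RT-PCR, fluorescent labelling, HpaI digestion and capillary electrophoresis, with gain of signal scored versus DMSO.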

Chain of X-box-binding protein 1 (Homo sapiens) (P17861 whole entry, looked up, the tested form may be a part): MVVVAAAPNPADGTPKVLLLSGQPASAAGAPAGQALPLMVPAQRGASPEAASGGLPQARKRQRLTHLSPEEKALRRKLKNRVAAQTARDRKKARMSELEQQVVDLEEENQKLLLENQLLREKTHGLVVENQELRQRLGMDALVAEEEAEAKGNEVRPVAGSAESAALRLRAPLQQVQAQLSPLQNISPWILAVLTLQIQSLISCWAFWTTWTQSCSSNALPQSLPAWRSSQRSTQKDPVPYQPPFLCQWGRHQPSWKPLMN
Chain of Nuclear receptor subfamily 1 group I member 3 (Homo sapiens) (Q14994 whole entry, looked up, the tested form may be a part): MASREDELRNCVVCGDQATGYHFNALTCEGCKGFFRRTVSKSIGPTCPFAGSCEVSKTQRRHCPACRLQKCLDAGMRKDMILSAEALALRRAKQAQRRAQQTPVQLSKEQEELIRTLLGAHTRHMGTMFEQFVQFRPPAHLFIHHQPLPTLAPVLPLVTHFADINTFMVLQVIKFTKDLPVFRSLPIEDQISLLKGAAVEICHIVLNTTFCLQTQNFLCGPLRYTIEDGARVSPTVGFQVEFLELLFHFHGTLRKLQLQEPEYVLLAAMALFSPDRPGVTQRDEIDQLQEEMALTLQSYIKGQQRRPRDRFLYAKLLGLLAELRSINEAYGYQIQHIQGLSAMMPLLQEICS
Chain of Oxysterols receptor LXR-beta (Homo sapiens) (P55055 whole entry, looked up, the tested form may be a part): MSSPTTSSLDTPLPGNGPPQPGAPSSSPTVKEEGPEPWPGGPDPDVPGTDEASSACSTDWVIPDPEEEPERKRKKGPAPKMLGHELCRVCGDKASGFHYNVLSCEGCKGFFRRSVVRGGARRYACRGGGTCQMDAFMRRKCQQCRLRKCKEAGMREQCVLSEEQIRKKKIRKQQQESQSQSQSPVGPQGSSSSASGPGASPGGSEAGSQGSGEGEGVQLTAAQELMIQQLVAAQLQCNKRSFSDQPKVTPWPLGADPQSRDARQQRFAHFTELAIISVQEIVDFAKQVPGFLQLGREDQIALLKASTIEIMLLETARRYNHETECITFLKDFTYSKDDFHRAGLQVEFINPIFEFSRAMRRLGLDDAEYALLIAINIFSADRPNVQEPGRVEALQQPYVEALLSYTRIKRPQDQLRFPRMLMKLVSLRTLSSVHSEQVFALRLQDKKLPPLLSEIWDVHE
Chain of Transcriptional activator Myb (Homo sapiens) (P10242 whole entry, looked up): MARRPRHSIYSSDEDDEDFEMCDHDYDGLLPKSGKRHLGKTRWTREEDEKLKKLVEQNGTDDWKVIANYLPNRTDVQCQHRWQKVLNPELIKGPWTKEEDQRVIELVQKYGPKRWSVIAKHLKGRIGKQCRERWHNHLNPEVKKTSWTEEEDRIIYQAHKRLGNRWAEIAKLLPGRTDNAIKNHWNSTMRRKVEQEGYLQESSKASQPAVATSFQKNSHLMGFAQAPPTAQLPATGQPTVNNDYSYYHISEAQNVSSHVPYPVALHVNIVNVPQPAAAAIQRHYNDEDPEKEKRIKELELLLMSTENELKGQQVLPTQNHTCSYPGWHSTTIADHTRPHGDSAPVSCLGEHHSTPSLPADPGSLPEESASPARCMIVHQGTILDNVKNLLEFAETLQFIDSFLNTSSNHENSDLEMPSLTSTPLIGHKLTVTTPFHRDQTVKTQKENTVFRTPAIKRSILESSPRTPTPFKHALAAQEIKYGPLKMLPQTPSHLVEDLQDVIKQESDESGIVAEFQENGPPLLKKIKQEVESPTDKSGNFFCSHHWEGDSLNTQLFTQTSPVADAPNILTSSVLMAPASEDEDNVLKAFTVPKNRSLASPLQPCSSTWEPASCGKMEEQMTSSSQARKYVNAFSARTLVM
Chain of Nuclear receptor subfamily 4 group A member 2 (Homo sapiens) (P43354 whole entry, looked up, the tested form may be a part): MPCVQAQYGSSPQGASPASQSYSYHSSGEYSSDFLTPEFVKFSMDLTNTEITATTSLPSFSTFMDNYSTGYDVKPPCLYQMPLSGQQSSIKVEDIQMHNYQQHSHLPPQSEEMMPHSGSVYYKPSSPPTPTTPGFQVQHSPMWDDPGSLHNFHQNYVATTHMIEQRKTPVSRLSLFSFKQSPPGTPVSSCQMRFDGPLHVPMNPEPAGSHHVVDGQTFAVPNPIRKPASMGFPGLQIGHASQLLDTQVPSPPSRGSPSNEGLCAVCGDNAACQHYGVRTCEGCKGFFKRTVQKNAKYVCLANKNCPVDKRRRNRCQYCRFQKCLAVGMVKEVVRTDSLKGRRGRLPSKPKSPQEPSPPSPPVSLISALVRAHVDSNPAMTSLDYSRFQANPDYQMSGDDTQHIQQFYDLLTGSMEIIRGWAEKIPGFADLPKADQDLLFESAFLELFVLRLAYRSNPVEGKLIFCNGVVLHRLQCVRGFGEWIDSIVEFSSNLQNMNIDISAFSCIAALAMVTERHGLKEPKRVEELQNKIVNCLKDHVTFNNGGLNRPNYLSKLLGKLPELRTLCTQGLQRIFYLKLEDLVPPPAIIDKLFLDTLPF
Chain of Estrogen receptor (Homo sapiens) (P03372 whole entry, looked up, the tested form may be a part): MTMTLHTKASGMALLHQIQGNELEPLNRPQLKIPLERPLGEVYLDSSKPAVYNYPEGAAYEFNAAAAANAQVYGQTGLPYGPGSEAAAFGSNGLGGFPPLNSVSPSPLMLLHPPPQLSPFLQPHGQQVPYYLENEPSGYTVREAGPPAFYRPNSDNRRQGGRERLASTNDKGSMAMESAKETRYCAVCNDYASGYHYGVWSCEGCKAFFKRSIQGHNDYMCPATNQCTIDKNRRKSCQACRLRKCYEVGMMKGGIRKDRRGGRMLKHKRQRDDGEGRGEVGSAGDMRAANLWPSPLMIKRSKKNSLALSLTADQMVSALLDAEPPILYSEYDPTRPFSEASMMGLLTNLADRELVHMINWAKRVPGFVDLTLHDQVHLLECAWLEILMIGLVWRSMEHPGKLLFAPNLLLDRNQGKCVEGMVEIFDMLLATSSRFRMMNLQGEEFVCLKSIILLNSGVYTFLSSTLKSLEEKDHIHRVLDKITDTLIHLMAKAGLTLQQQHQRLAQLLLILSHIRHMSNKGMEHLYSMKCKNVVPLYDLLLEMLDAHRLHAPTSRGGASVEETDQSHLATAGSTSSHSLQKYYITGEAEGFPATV
Chain of Oxysterols receptor LXR-alpha (Homo sapiens) (Q13133 whole entry, looked up, the tested form may be a part): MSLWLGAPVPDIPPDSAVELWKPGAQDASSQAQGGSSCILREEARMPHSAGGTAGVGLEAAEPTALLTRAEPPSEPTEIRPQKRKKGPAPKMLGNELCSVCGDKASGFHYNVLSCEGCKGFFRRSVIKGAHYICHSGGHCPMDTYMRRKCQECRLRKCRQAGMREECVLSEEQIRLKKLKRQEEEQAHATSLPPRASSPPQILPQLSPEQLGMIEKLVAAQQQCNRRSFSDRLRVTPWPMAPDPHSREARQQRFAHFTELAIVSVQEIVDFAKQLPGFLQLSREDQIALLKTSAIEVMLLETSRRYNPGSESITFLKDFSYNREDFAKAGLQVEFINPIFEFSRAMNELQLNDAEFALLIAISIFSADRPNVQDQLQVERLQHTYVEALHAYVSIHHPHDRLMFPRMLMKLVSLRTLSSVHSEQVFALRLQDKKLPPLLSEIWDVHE
Chain of Estrogen-related receptor gamma (Homo sapiens) (P62508 whole entry, looked up, the tested form may be a part): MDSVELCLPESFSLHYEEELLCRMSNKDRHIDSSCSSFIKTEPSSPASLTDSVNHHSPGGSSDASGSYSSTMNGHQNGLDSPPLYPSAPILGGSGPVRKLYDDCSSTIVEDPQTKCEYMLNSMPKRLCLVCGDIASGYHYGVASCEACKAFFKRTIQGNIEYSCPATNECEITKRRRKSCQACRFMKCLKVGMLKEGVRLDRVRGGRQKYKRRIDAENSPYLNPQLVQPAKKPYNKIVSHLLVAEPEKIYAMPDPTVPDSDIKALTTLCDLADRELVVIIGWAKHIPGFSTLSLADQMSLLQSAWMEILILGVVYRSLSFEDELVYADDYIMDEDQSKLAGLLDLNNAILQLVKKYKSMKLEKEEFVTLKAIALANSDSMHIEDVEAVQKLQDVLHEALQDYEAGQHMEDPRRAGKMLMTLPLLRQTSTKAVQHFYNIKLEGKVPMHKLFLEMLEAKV
Chain of Glucocorticoid receptor (Homo sapiens) (P04150 whole entry, looked up, the tested form may be a part): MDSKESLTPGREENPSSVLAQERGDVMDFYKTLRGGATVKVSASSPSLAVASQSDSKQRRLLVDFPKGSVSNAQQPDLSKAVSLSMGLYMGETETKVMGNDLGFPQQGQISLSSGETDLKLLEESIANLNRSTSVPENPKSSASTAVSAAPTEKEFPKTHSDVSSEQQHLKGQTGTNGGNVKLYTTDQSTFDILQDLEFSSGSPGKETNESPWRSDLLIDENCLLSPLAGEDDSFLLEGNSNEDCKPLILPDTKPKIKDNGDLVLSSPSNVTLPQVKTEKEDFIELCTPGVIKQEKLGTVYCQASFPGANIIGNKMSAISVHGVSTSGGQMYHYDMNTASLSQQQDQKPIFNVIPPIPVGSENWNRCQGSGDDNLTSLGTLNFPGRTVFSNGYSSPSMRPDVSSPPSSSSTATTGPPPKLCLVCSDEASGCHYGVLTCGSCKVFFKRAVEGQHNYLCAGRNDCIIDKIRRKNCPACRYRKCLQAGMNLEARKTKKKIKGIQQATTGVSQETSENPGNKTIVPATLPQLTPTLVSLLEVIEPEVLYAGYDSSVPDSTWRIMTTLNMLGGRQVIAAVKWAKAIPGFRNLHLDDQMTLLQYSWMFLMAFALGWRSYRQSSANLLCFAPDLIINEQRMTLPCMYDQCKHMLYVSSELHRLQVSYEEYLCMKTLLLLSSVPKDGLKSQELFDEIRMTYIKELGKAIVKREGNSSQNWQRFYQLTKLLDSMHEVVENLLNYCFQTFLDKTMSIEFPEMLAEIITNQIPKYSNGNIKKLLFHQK

O=C1OC2(c3ccccc31)c1cc(I)c(O)c(I)c1Oc1c2cc(I)c(O)c1I
outcome [1]: inactive | outcome [2]: inactive | outcome [3]: inactive | outcome [4]: inactive | outcome [5]: inactive | outcome [6]: inactive | outcome [7]: inactive | outcome [8]: inactive | AC50 [9]: 25.4 µM (active) | outcome [9]: inactive | outcome [10]: inactive | outcome [11]: inactive | outcome [12]: inactive | outcome [13]: inactive

O=C(O)C(=O)O
outcome [1]: inactive | outcome [14]: inactive | outcome [3]: inactive | outcome [15]: inactive | outcome [5]: inactive | outcome [6]: inactive | outcome [7]: inactive | outcome [16]: inactive | outcome [8]: inactive | outcome [10]: inactive | outcome [11]: inactive | outcome [12]: inactive | outcome [13]: inactive

Cc1ccc(N=Nc2c(O)ccc3ccccc23)c(C)c1
outcome [1]: inactive | AC50 [17]: 6.5 µM (active) | outcome [14]: inactive | outcome [15]: inactive | outcome [5]: inactive | outcome [6]: inactive | outcome [7]: inactive | outcome [16]: inactive | outcome [8]: inactive | outcome [9]: inactive | outcome [10]: inactive | outcome [11]: inactive | outcome [13]: inactive

COC(O)c1ccccc1 (centres undefined)
AC50 [17]: 56.7 µM (active) | outcome [18]: inactive | outcome [14]: inactive | outcome [3]: inactive | outcome [4]: inactive | outcome [15]: inactive | outcome [7]: inactive | outcome [16]: inactive | outcome [8]: inactive | outcome [10]: inactive | outcome [11]: inactive | outcome [12]: inactive | outcome [13]: inactive

O=CC(F)(F)C(F)(F)C(F)(F)C(F)F
outcome [17]: inactive | outcome [18]: inactive | outcome [14]: inactive | outcome [3]: inactive | outcome [4]: inactive | outcome [15]: inactive | outcome [5]: inactive | outcome [6]: inactive | outcome [16]: inactive | outcome [8]: inactive | outcome [9]: inactive | outcome [11]: inactive | outcome [12]: inactive | outcome [13]: inactive

CN(Cc1cnc2nc(N)nc(N)c2n1)c1ccc(C(=O)N[C@@H](CCC(=O)O)C(=O)O)cc1
outcome [17]: inactive | outcome [14]: inactive | outcome [3]: inactive | outcome [19]: inactive | outcome [6]: inactive | outcome [11]: inactive | outcome [13]: inactive

CC(=O)Nc1ccc(S(N)(=O)=O)cc1
outcome [17]: inactive | outcome [18]: inactive | outcome [3]: inactive | outcome [15]: inactive | outcome [19]: inactive | outcome [5]: inactive | outcome [6]: inactive | outcome [16]: inactive | outcome [8]: inactive | outcome [10]: inactive | outcome [11]: inactive | outcome [13]: inactive

O=C1Cc2ccccc2N1c1c(Cl)cccc1Cl
AC50 [17]: 4.59 µM (active) | outcome [14]: inactive | outcome [3]: inactive | outcome [15]: inactive | outcome [16]: inactive | outcome [8]: inactive | outcome [9]: inactive | outcome [10]: inactive | outcome [11]: inactive | outcome [12]: inactive | outcome [13]: inactive

COc1ccccc1NC(=O)c1cc2ccccc2cc1O
outcome [17]: inactive | AC50 [14]: 25.8 µM (active) | outcome [4]: inactive | outcome [19]: inactive | outcome [5]: inactive | outcome [6]: inactive | outcome [7]: inactive | outcome [16]: inactive | outcome [8]: inactive | outcome [9]: inactive | AC50 [10]: 121 µM (active) | outcome [11]: inactive | AC50 [12]: 30.4 µM (active) | AC50 [13]: 100 µM (active)

FC(F)=C(F)C(F)(F)C(F)(F)C(F)(F)C(F)F
outcome [17]: inactive | outcome [14]: inactive | outcome [3]: inactive | outcome [4]: inactive | outcome [19]: inactive | outcome [8]: inactive | outcome [11]: inactive | outcome [13]: inactive
